Broadly, the inhibition is the relative decrease from the control value, in per cent.

Test [1] is described as follows: stimulators of insulin release from INS-1E, primary screen, cell-based, 5 mM glucose, NPC library (AID 1117329). Conditions: rat INS-1E insulin secretion, at 10 µM, stronger effect = higher value.
A short description of test [2]: growth inhibition of GSK3B-pretreated HCT116 cells – cell-based, CellTiter-Glo, 0.2 to 20 µM (AID 1117336;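 active = compounds lowering colon cancer cell viability after pretreatment blocking the GSK3B kinase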). The conditions noted are these: HCT116 viability after GSK3B inhibitor, at 20 µM, stronger effect = higher value. On the technique in general: ATP-based viability assays read luminescence as a measure of living cells.
Test [3] is described as follows: inhibition of endothelial tube formation, primary screen, imaging, VEGF stimulated, CD31 staining, tube area, NPC library (AID 1117340;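 active = compound that reduces growth-factor-driven endothelial tube area in a mixed cell culture, no cutoff stated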). The conditions noted are these: VEGF-stimulated ADSC/ECFC co-culture, at 10 µM, stronger effect = higher value.
Test [4] in a line: glucagon-like peptide 1 release enhancers, primary assay, NCI-H716 cell line, NPC library (AID 1117341;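 active = compound raises GLP1 secretion from the human gut endocrine cells, with no numeric limit stated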). The conditions noted are these: NCI-H716 cells, at 10 µM, stronger effect = higher value.
Test [5] can be described thus: HCT116 colon cancer cell growth inhibition, primary screen, CellTiter-Glo luminescence, NPC library (AID 1117342;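 active = compounds that lower survival of HCT116 colon cancer cells in the luminescence readout, no numeric limit stated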). Conditions: at 20 µM (top of the series).
The nature of test [6]: CellTiter-Glo luminescent readout of SW480 viability loss, NPC library primary (AID 1117343;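 active = compounds that lower viability of the colon cancer cells in the luminescence readout, with no numeric limit stated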). Conditions: CellTiter-Glo luminescence; at 20 µM (top of the series).
The nature of test [7]: decreased DLD-1 cellular survival, CellTiter-Glo luminescent readout, NPC compound collection, primary HTS (AID 1117346;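 active = compounds that lower survival of DLD-1 colon cancer cells in the luminescence readout, no cutoff given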). Conditions: DLD-1 viability, CellTiter-Glo luminescence; at 20 µM (top of the series).
Test [8] has as its target 6-phosphogluconate dehydrogenase, decarboxylating (Homo sapiens) (UniProt P52209). The experiment in a line: 6PGD enzyme inhibitors, primary screen, biochemical, human, recombinant enzyme, NADPH absorbance (AID 1159550;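 active = at least 20% inhibition of 6-phosphogluconate dehydrogenase activity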). The conditions noted are these: recombinant 6PGD, NADPH absorbance 341 nm; at 10 µM; stronger effect = higher value.
The nature of test [9]: differential killing of epithelial or mesenchymal cells, primary screen, imaging, PC-3E GFP, TEM4-18 mCherry, co-culture (AID 1345086;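 active = compounds killing one labelled cell type while sparing the other, by normalised counts and ratio limits, not self-fluorescent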;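 as to all read-outs here: cells exposed to compound for 72 h before imaging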;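 as to red/green cell ratio (normalised): normalised mesenchymal count divided by normalised epithelial count so high means epithelial killing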). Conditions: imaging cell counts, at 1 µM; for red/green cell ratio (normalised): actives lie on both sides, counts scaled to control wells, 1 = unselective.
The mark [10] stands for this setting: measured here: epithelial PC-3E GFP cell survival.
Where [11] appears, read: measured here: mesenchymal TEM4-18 mCherry cell survival.

Activity calls are given as the source filed them.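 The calls were made as follows, unless noted: active = compound raises insulin release from rat beta cells at 5 mM glucose, no numeric limit stated; inactive = the rest.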

Sequence of 6-phosphogluconate dehydrogenase, decarboxylating (Homo sapiens) (P52209 whole entry, looked up): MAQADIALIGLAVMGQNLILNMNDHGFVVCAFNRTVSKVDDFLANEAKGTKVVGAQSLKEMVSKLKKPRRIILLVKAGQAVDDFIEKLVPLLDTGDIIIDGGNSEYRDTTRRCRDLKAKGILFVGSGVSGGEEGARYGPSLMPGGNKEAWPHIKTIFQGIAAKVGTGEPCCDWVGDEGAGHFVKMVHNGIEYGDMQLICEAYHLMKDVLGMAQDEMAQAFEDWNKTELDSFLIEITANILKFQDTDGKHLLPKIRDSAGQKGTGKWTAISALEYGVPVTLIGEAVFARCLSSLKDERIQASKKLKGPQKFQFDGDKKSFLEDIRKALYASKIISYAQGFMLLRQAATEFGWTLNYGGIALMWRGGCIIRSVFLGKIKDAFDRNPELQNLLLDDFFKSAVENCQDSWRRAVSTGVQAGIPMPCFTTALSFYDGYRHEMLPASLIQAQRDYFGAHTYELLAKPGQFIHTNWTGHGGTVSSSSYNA

As for `CC(=O)OC/C=C(C)/C=C/C=C(C)/C=C/C1=C(C)CCCC1(C)C`, the insulin secretion stimulation in test [1] is 3% (inactive). In test [2], the viability decrease was -11.9% (inactive). The tube area decrease in test [3] was 0.2% (inactive). Besides, in test [4], the GLP1 secretion stimulation is 5.9% (inactive). Further, the inhibition of viability in test [5] is 2.7% (inactive). Further, the viability decrease (inhibition) in test [6] is -5.5% (inactive); in test [7], -3.2% (inactive). The inhibition in [8] is -10.8% (inactive). Besides, the red/green cell ratio (normalised) in [9] was 0.94 (inactive). Further, the results for the normalised cell number in [9] (setting [10]) and in test [9] (setting [11]) were 1 and 0.94, respectively.

With `O=C(CCCN1CCN(c2ccccn2)CC1)c1ccc(F)cc1`, the insulin secretion stimulation in test [1] is 7.45% (inactive). The viability decrease in test [2] is 31.5% (inactive). In test [3], the tube area decrease is -12.3% (inactive). In test [4], the GLP1 secretion stimulation is -0.3% (inactive). In addition, the inhibition of viability in [5] was 51% (active). For the same molecule, the viability decrease (inhibition) in test [6] is 11.4% (inactive); in [7], 20.2% (inactive). The inhibition in test [8] was 1.29% (inactive). For the same molecule, the red/green cell ratio (normalised) in [9] is 1.1 (inactive). Moreover, the normalised cell number was found to be 1.11 in test [9] (setting [10]) and 1.22 in [9] (setting [11]).

Turning to `CCCCCCCCNC(C)C(O)c1ccc(SC(C)C)cc1` (stereo not drawn), the insulin secretion stimulation in test [1] was -0.1% (inactive). Further, the viability decrease in [2] is 101% (active). Further, the tube area decrease in [3] was 45.2% (active). For the same molecule, the GLP1 secretion stimulation in [4] was 38.4% (active). Also, the inhibition of viability in [5] was 102% (active). Further, the viability decrease (inhibition) in test [6] is 142% (active); in [7], 103% (active). Besides, in [8], the inhibition was 12% (inactive). The red/green cell ratio (normalised) in test [9] was 1.4 (inactive). Besides, the values for the normalised cell number in test [9] (setting [10]) and in [9] (setting [11]) were 0.68 and 0.96, respectively.

In the case of `CCCCc1nc(Cl)c(CO)n1Cc1ccc(-c2ccccc2-c2nn[nH]n2)cc1`, the insulin secretion stimulation in [1] is 0.1% (inactive). Further, the viability decrease in test [2] is -41.3% (inactive). Moreover, the tube area decrease in [3] was 11.8% (inactive). Besides, the GLP1 secretion stimulation in test [4] is 1.1% (inactive). The inhibition of viability in test [5] is -10.5% (inactive). Further, the viability decrease (inhibition) in [6] is 28.5% (inactive); in test [7] it was -22.4% (inactive). In [8], the inhibition is -22.5% (inactive). In test [9], the red/green cell ratio (normalised) was 1.09 (inactive). Besides, the normalised cell number was determined as 1.34 in test [9] (setting [10]) and 1.46 in test [9] (setting [11]).

Consider `Cc1c(NC(=O)c2cccnc2)c(=O)n(-c2ccccc2)n1C`, for which the insulin secretion stimulation in test [1] is -1% (inactive). Further, the viability decrease in test [2] was -14.1% (inactive). For the same molecule, the tube area decrease in [3] is 7.1% (inactive). In addition, the GLP1 secretion stimulation in test [4] was -0.1% (inactive). Moreover, the inhibition of viability in test [5] was -4.77% (inactive). Also, the values for the viability decrease (inhibition) in test [6] and in test [7] were 18.1% (inactive) and -19.7% (inactive), respectively. In test [8], the inhibition is -15.8% (inactive). Besides, the red/green cell ratio (normalised) in [9] was 1.04 (inactive). The values for the normalised cell number in [9] (setting [10]) and in test [9] (setting [11]) were 1.05 and 1.09, respectively.

For `CCN(CC)CCNC(=O)c1ccc(NC(C)=O)cc1`, the insulin secretion stimulation in [1] was 0.3% (inactive). Further, the viability decrease in test [2] was 23% (inactive). Moreover, the tube area decrease in [3] is 23.1% (inactive). Moreover, the GLP1 secretion stimulation in test [4] is 1.6% (inactive). Moreover, in test [5], the inhibition of viability was 18.3% (inactive). Besides, the viability decrease (inhibition) in [6] was 25.6% (inactive); in [7] it was 19.5% (inactive). Moreover, the inhibition in test [8] is 3.51% (inactive). Moreover, the red/green cell ratio (normalised) in [9] is 1.26 (inactive). In addition, the normalised cell number stood at 0.89 in [9] (setting [10]) and 1.13 in test [9] (setting [11]).

As for `CN1CCOC(c2ccccc2)c2ccccc2C1` (stereo not drawn), the insulin secretion stimulation in test [1] was 1.8% (inactive). Moreover, the viability decrease in test [2] is -52.9% (inactive). Further, the tube area decrease in test [3] is 0.9% (inactive). The GLP1 secretion stimulation in [4] was 4% (inactive). The inhibition of viability in test [5] is 12.4% (inactive). For the same molecule, the viability decrease (inhibition) was 40.1% (inactive) in test [6] and -7.2% (inactive) in test [7]. Further, the inhibition in test [8] was 5.09% (inactive). The red/green cell ratio (normalised) in [9] is 1.19 (inactive). Besides, the normalised cell number in [9] (setting [10]) came out at 0.43; in test [9] (setting [11]), 0.51.

On to `Cc1c(N(C)CS(=O)(=O)O)c(=O)n(-c2ccccc2)n1C`, for which the insulin secretion stimulation in test [1] is -0.6% (inactive). In addition, the viability decrease in test [2] is 1.05% (inactive). For the same molecule, the tube area decrease in test [3] was -53.1% (inactive). Besides, the GLP1 secretion stimulation in test [4] is 2.4% (inactive). The inhibition of viability in test [5] is 3% (inactive). Further, the viability decrease (inhibition) is 23.9% (inactive) in [6] and 3.35% (inactive) in test [7]. Moreover, the inhibition in [8] is 19.3% (inactive). The red/green cell ratio (normalised) in [9] is 1.09 (inactive). In addition, the normalised cell number is 1.23 in [9] (setting [10]) and 1.35 in [9] (setting [11]).
